Screen size: about 2,400 compounds; about 580 (24%) were called active.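 How the source made its calls: active means activity change at or above the mean plus 3 SD of buffer wells without dofetilide, per plate; inactive means the rest.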 Only a sample is shown.
The compounds below were run against Potassium voltage-gated channel subfamily KQT member 2 (Rattus norvegicus) (UniProt O88943) (assay: KCNQ2 potentiation in CHO cells – cell-based, FluxOR thallium flux, counter-screen for hERG block protector project, confirmation (AID 1942;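 further: normalized value minus buffer-control mean plus three SD of buffer wells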)). Conditions: FluxOR thallium flux fluorescence, at 10 µM, stronger effect = higher value.
Chain of Potassium voltage-gated channel subfamily KQT member 2 (Rattus norvegicus) (O88943 whole entry, looked up): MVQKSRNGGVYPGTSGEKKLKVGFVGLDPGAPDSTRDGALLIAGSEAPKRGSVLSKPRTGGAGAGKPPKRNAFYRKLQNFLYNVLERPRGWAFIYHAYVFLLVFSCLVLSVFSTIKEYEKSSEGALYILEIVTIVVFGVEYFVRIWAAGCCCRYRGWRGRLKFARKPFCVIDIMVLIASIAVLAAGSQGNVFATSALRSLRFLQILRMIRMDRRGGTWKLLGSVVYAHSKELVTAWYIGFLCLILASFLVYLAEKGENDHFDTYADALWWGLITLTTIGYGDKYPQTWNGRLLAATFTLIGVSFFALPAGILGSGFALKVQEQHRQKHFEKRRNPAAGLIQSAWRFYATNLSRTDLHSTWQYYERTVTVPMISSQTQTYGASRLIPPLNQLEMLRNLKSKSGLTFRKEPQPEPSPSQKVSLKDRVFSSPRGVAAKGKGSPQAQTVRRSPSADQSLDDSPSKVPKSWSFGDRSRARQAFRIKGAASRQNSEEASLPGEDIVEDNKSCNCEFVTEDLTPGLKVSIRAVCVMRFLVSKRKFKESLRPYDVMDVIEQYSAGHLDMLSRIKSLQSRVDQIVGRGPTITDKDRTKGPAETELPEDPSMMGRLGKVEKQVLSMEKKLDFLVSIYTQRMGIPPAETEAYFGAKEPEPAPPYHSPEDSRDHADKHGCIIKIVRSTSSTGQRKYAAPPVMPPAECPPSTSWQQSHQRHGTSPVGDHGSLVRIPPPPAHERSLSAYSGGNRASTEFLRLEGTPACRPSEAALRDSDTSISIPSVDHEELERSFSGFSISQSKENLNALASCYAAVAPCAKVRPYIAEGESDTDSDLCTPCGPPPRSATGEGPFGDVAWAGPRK

Row | SMILES | activity change, less the hit threshold
1 | Cc1nnc(NC(=O)C2CCCN(S(=O)(=O)c3ccccc3C(F)(F)F)C2)s1 (stereo unspecified) | 4.9% (active)
2 | Cc1sc2nc(CN3CCOCC3)[nH]c(=S)c2c1C | 93.4% (active)
3 | O=C(COc1ccc2ccccc2c1)NNC(=O)C(=O)Nc1ccccc1 | 47.2% (active)
4 | COc1cccc(/C=N/Nc2nc3ccccc3[nH]2)c1O | -3.2% (inactive)
5 | Cc1cc(N2C(=O)C(O)=C(C(=O)c3cccs3)C2c2ccccc2)no1 (stereo unspecified) | -22.8% (inactive)
6 | CCc1ccc(NC(=O)C(=O)NNC(=O)c2ccc(OC)cc2)cc1 | 100% (active)
7 | COc1ccc2nc(N=Nc3c(O)ccc4ccccc34)sc2c1 | -4.3% (inactive)
8 | O=C(c1csc(Nc2ccccc2Cl)n1)N1CCCC1 | -14.5% (inactive)
9 | C=C(C)CSc1nc(N)cc(=O)[nH]1 | -12% (inactive)
10 | O=c1c2ccccc2nc(-c2ccccc2)n1O | -9.4% (inactive)
11 | CCOc1cc(-n2ncc(C#N)c2N)nc(SC)n1 | -21.7% (inactive)
12 | C=CCNC(=S)N/N=C(\C)c1ccc(OC)cc1 | -13.1% (inactive)
13 | NC(=O)c1nsc(C(=O)N(CC(=O)NCc2ccccc2)c2ccc(F)cc2)c1N | -23.6% (inactive)
14 | CCOc1ccc2nc(/N=C/c3nc(-c4ccccc4)oc3O)sc2c1 | -11.5% (inactive)
15 | CS(=O)(=O)N1CCN(c2ccccc2NC(=O)Nc2cccc(Cl)c2)CC1 | -24.2% (inactive)
16 | Cc1ccc(-c2n[nH]c(=S)nc2-c2ccc(C)cc2)cc1 | -7.1% (inactive)
17 | COc1ccc(CS(=O)(=O)CC2(O)CCN(C(=O)c3cccc(C(F)(F)F)c3)CC2)cc1 | -25.4% (inactive)
18 | O=C(NCc1ccco1)C1CCN(C(=O)Cc2ccccc2)CC1 | -17.3% (inactive)
19 | O=C(NC(=S)Nc1nc(-c2ccccc2)cs1)c1cncc(Br)c1 | -12.3% (inactive)
20 | COc1ccc2c(C(=O)CN3CCN(c4ccccc4)CC3)c[nH]c2c1 | -21.6% (inactive)
21 | CCOC(=O)c1c(NS(C)(=O)=O)sc2c1CCC(C)C2 (stereo unspecified) | 26.3% (active)
22 | Cc1nn(CCC(=O)NNC(=S)Nc2ccc(F)cc2)c(C)c1[N+](=O)[O-] | -18.9% (inactive)
23 | COc1ccc([N+](=O)[O-])cc1N(CC(=O)NCc1ccco1)S(C)(=O)=O | -12.1% (inactive)
24 | O=c1c2ccccc2nc(-c2ccc(Cl)c(Cl)c2)n1O | 68.4% (active)
25 | CCOCCOCN(C#N)c1nc(OC)nc(N(C)C)n1 | -20.4% (inactive)
26 | COc1ccc(N2C(=O)CCC(C(=O)O)C2c2ccc(F)cc2)cc1 (stereo unspecified) | -16.9% (inactive)

Row | SMILES | activity change, less the hit threshold
27 | CN(CC(=O)Nc1ccc(OC(F)(F)F)cc1)S(=O)(=O)c1cnc[nH]1 | -18.2% (inactive)
28 | O=C(N/N=C\c1coc2ccccc2c1=O)c1ccco1 | -15.7% (inactive)
29 | COc1cccc(OCC(=O)NNC(=O)C(=O)Nc2ccc(OC)cc2OC)c1 | 15.4% (active)
30 | COc1ccc(-n2ncc3c2CC(C)(C)CC3NC(=O)c2cn[nH]c2)cc1 (stereo unspecified) | -22.9% (inactive)
31 | COc1ccc(C(=O)NCC(=O)OCn2nnc3ccccc3c2=O)cc1OC | -17.7% (inactive)
32 | Cc1nnc2ccc(-c3cccc(NC(=O)c4ccc(Cl)nc4)c3)nn12 | -16.1% (inactive)
33 | COc1ccc(N2CCN(C(=S)NC(=O)c3cccs3)CC2)c([N+](=O)[O-])c1 | -6.4% (inactive)
34 | COc1ccc(/C(C)=N/Nc2ccc(C(=O)O)cc2)c(OC)c1 | -18.1% (inactive)
35 | Cc1ccc(C(=O)NC(=S)N(C)C2CCCCC2)cc1Br | 2.9% (active)
36 | Cc1nn(-c2ccccc2)c(C)c1S(=O)(=O)O | -13.9% (inactive)
37 | Cc1ccc2cc(CN(CCCN(C)C)C(=S)NCc3ccccc3)c(=O)[nH]c2c1C | -23.9% (inactive)
38 | COc1ccc(CCNC(=O)C(=O)Nc2ccc3c(c2)OCO3)cc1OC | -19% (inactive)
39 | COc1ccc2ncc(OC(C)=O)cc2c1 | -7.9% (inactive)
40 | CCn1c(SC(C)C(=O)O)nc2sc3c(c2c1=O)CCC3 (stereo unspecified) | 25.4% (active)
41 | CCOC(=S)NC(=O)c1sc2ccccc2c1Cl | 51.3% (active)
42 | COc1ccc(NC(=O)C(=O)NNC(=O)COc2ccc(Cl)cc2)c(OC)c1 | 15.6% (active)
43 | OC(COC(c1ccccc1)c1ccccc1)CN1CCCCC1 (stereo unspecified) | -23.9% (inactive)
44 | CCOC(=O)C1=C(O)c2ccccc2C(=O)/C1=C\c1ccc(CC)cc1 | -1.8% (inactive)
45 | O=c1c2cc(Br)ccc2nc(-c2ccc(Cl)cc2)n1O | 133% (active)
46 | O=c1[nH]c(N2CCN(c3ccccc3)CC2)nc2c1CCCC2 | -11.1% (inactive)
47 | COc1ccc(-c2nc(=S)c3ccc4ccccc4c3[nH]2)cc1 | 51.5% (active)
48 | O=C(CSc1nc(N2CCCCC2)nc(N2CCCCC2)n1)c1ccccc1 | 31.5% (active)
49 | CCC1CCCCN1C(=S)NC(=O)c1cccs1 (stereo unspecified) | -4.1% (inactive)
50 | Cc1ccc(C(=O)Nc2nc(=O)n(C)s2)cc1 | -12% (inactive)
51 | CC(C)(C)c1cc(C(=O)NNC(=O)c2ccc(Cl)cc2)no1 | 24% (active)
52 | COc1ccc(NC(=O)c2cn(-c3ccccc3)nc2-c2ccncc2)cc1 | -9.7% (inactive)

Row | SMILES | activity change, less the hit threshold
53 | Cc1ccc(Cl)cc1NC(=O)COC(=O)c1ccccc1O | -21.1% (inactive)
54 | CN(C)/C(=N\S(=O)(=O)c1ccccc1)c1ccc(F)cc1 | -9.6% (inactive)
55 | Cc1ccc(C(C)C)c(OCc2n[nH]c(=S)o2)c1 | 10.8% (active)
56 | CNC(=O)c1c(O)c2cccc3c2n(c1=O)CC3 | -22.2% (inactive)
57 | C/C(N)=C(/C#N)C(=O)COC(=O)C1CCC(C(C)(C)C)CC1 (stereo unspecified) | -10% (inactive)
58 | COc1ccccc1C(=O)NNC(=O)C(=O)Nc1cccc(Cl)c1C | 131% (active)
59 | C/C(=N\Nc1nc2ccccc2s1)c1ccc(Br)s1 | -5.9% (inactive)
60 | CCCSc1cc(NCCOC(C)=O)c([N+](=O)[O-])c2nonc12 | -13.1% (inactive)
61 | Cc1ccc(O)c(C(=O)CC(=O)c2ccc(Cl)cc2)c1 | -16.6% (inactive)
62 | Clc1cccc(-c2ccc(C=Nc3ccc(N4CCOCC4)cc3)o2)c1Cl | -8.8% (inactive)
63 | CCOC(=O)c1c(CC(C)C)csc1NC(=O)c1ccccc1C(=O)O | -7.7% (inactive)
64 | COc1ccc2nc(/N=C/c3c(C)[nH]n(-c4ccc(C)cc4)c3=O)sc2c1 | 103% (active)
65 | CCc1noc(C)c1C(=O)N1CCCC(N2CCN(c3ccccc3F)CC2)C1 (stereo unspecified) | -14.7% (inactive)
66 | O=C(N/N=C/c1ccsc1)C1CC1 | -15.9% (inactive)
67 | Clc1ccc(N=NN2CCOCC2)cc1 | -5.2% (inactive)
68 | CCN1CCN(CCNC(=O)CCCn2nc(C)c3c(C)n(-c4ccc(C)cc4)nc3c2=O)CC1 | -21% (inactive)
69 | O=C(c1cc2c(s1)-c1ccccc1OC2)N1CCCC1 | -12.6% (inactive)
70 | CCCN(CC1CC1)C(=S)Nc1ccccc1F | -17.8% (inactive)
71 | COc1ccc(NC(=S)Nc2ccccn2)cc1 | -16.1% (inactive)
72 | O=c1c2ccccc2[nH]c(=S)n1CCc1ccccc1 | 10.3% (active)
73 | O=C(CN1C(=O)NC(Cc2ccccc2)C1=O)Nc1ccccc1OC(F)F (stereo unspecified) | -20.5% (inactive)
74 | COc1cccc(C=NCCCN=Cc2cccc(OC)c2O)c1O | 6% (active)
75 | Cc1cccc(NC(=S)c2nc3ccccc3s2)c1 | -23.6% (inactive)
76 | COc1ccc(-c2c(C#N)c(SCC(=O)c3cc4ccccc4oc3=O)nc(C)c2C(=O)Nc2ccccc2)cc1 | -11.8% (inactive)
77 | O=C(NC(=S)Nc1ccc(N2CCCCC2)c(Cl)c1)c1cccs1 | -0.7% (inactive)
78 | CCOC(=O)C1CCCCN1Cc1ccc(F)cc1 (stereo unspecified) | 4.5% (active)

Row | SMILES | activity change, less the hit threshold
79 | CCOc1cc(N2CCCC2)ccc1[N+](=O)[O-] | -13.1% (inactive)
80 | CC1CCc2c(sc3[nH]c(=S)n(C)c(=O)c23)C1 (stereo unspecified) | 72.5% (active)
81 | COc1cccc2sc(Nc3nnc(-c4ccccc4Cl)o3)nc12 | 9.4% (active)
82 | CCC(C)n1c(=S)[nH]c2ccccc2c1=O (stereo unspecified) | 25% (active)
83 | CCOC(=O)C1=NN(C(=O)c2cccc(Br)c2)C(O)(C(C)(C)C)C1 (stereo unspecified) | 87.6% (active)
84 | COCCN1C(=O)c2oc3cc(C)c(C)cc3c(=O)c2C1c1ccc(O)cc1 (stereo unspecified) | -0.6% (inactive)
85 | Cc1[nH]n(-c2ccc(Cl)cc2)c(=O)c1/C=N/c1nnc(-c2ccccc2)s1 | 170% (active)
86 | Cc1ccc(NC(=O)CCc2nc3sc4c(c3c(=O)[nH]2)CCCC4)c(Br)c1 | -14.8% (inactive)
87 | O=C1NC(=S)/C(=C\c2ccc(-c3ccccc3Cl)o2)S1 | -18.7% (inactive)
88 | O=C(CN(C(=O)CNS(=O)(=O)c1ccc(F)cc1)c1cccc(F)c1)NCC1CCCO1 (stereo unspecified) | -19% (inactive)
89 | COc1ccc(-c2c(C)c3ccc(OCC(C)=O)cc3oc2=O)cc1 | -17.3% (inactive)
90 | O=C(NC(=S)NCc1ccc(-c2nc3ccccc3s2)cc1)c1ccco1 | -16% (inactive)
91 | COc1cccc(NC(=S)NC(C)c2ccc(OC)c(OC)c2)c1 (stereo unspecified) | -23.4% (inactive)
92 | Cc1ccc(C(C#N)c2ccc3c(C(F)(F)F)cc(C(F)(F)F)nc3n2)cc1 (stereo unspecified) | -5.9% (inactive)
93 | CCn1ccnc1CN1CCCC(CO)(Cc2cccc(OC)c2)C1 (stereo unspecified) | -24.6% (inactive)
94 | CCOC(=O)c1c(NC(=S)NC)sc2c1CC(C)(C)SC2 | 97.7% (active)
95 | COc1cc2c(cc1OC)C(c1ccc([N+](=O)[O-])cc1)N(C(C)=O)CC2 (stereo unspecified) | -27% (inactive)
96 | CCC1=NN(C(=O)c2ccc(Cl)cc2)C(O)(c2ccc(C)cc2)C1 (stereo unspecified) | -12.6% (inactive)
97 | CCCCn1nc(NC(=O)COC)c2cc3ccc(C)cc3nc21 | -8.8% (inactive)
98 | O=C(NC(=S)Nc1ccc(N2CCCCC2)cc1)c1cccs1 | -9.5% (inactive)
99 | Cc1ccc(C(=O)CC(=O)c2cccc(F)c2)c(O)c1 | -14.8% (inactive)
100 | O=[N+]([O-])c1ccc(-c2ccc(/C=N/n3cnnc3)o2)c(Br)c1 | -11.4% (inactive)
101 | CCC(=O)N(CC)c1nc(-c2ccc(OC)cc2)cs1 | 30.9% (active)
